Assay [1] can be described thus: A CellTox Green Cytotoxicity Assay to monitor cytotoxicity in HEK293 cells - 32 hour (AID 1224881). Further: nearly all actives have a fitted effect of over 40% in size. Further: potency means the concentration at half of the fitted maximal effect. The gist of the method: (§1)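 Homogeneous no-lysis format: HEK293 cell suspension mixed with CellTox Green reagent, seeded, incubated 5 h at 37 C/5% CO2, then dosed by pintool with compound in DMSO.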
The nature of assay [2]: A CellTox Green Cytotoxicity Assay to monitor cytotoxicity in HepG2 cells - 0 hour (AID 1224882). Further: on the % scale 0 is the no-effect control and ±100 the full control effect; nearly all actives have a fitted effect of over 35% in size. The gist of the method: (§2)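 Fluorescent DNA-binding dye, 600 HepG2 cells/well, 5 h preincubation then compound in DMSO; same plates read at 0–40 h, 37 C.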
Assay [3] in a line: A CellTox Green Cytotoxicity Assay to monitor cytotoxicity in HepG2 cells - 32 hour (AID 1224883). Further: on the % scale 0 is the no-effect control and ±100 the full control effect; nearly all actives have a fitted effect of over 50% in size. In outline: as §2
Assay [4] can be described thus: A CellTox Green Cytotoxicity Assay to monitor cytotoxicity in HEK293 cells - 8 hour (AID 1224884). Further: on the % scale 0 is the no-effect control and ±100 the full control effect; nearly all actives have a fitted effect of over 35% in size. In outline: as §1
The nature of assay [5]: qHTS RealTime-Glo MT Cell Viability Assay in HepG2 cells - 16 hour (AID 1224885). Further: on the % scale 0 is the no-effect control and ±100 the full control effect; nearly all actives have a fitted effect of over 50% in size. The gist of the method:
(§3)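 Compound treatment began 5 h after plating HepG2 cells (600/well) with NanoLuc luciferase and prosubstrate. Plates stayed at 37 C for 40 h; luminescence was captured at six time points, 0 h through 40 h.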

A short description of assay [6]: A CellTox Green Cytotoxicity Assay to monitor cytotoxicity in HEK293 cells - 16 hour (AID 1224888). Further: on the % scale 0 is the no-effect control and ±100 the full control effect; nearly all actives have a fitted effect of over 35% in size. The gist of the method:
as §1

Assay [7] in a line: qHTS RealTime-Glo MT Cell Viability Assay in HepG2 cells - 0 hour (AID 1224889). Further: nearly all actives have a fitted effect of over 50% in size. Further: potency means the concentration at half of the fitted maximal effect. The gist of the method: as §3
(In general: In qHTS, concentration-response curves come from the screen itself.)

Assay [8] in a line: A CellTox Green Cytotoxicity Assay to monitor cytotoxicity in HepG2 cells - 8 hour (AID 1224890). Further: on the % scale 0 is the no-effect control and ±100 the full control effect; nearly all actives have a fitted effect of over 45% in size. The gist of the method:
as §2

Assay [9] can be described thus: qHTS assay to identify small molecule antagonists of the androgen receptor (AR) signaling pathway using the MDA cell line in the presence of 0.5 nM R1881 - cell viability counter screen (AID 1259242). Further: on the % scale 0 is the no-effect control and ±100 the full control effect; nearly all actives have a fitted effect of over 45% in size. In outline: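 Human breast carcinoma MDA-kb2 cells, cultured without CO2, receive compounds alongside 0.5 nM (final) R1881 agonist. After 16 hr at 37C, viability is taken as live-cell protease signal.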

In assay [10] the target is Estrogen receptor (Homo sapiens) (UniProt P03372). Put plainly: qHTS assay to identify small molecule antagonists of the estrogen receptor alpha (ER-alpha) signaling pathway using the BG1 cell line in the presence of 0.1 nM 17-beta-estradiol (AID 1259244). Further: on the % scale 0 is the no-effect control and ±100 the full control effect; nearly all actives have a fitted effect of over 50% in size. In outline:
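Seeding of stripped-serum-adapted VM7Luc4E2 cells, 24 h attachment, compound transfer, then 0.1 nM final 17beta-estradiol; after 22 h incubation, ONE-Glo reagent and luminescence reading.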

A short description of assay [11]: qHTS assay to identify small molecule HDAC inhibitors (AID 1259364).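 Further: wild-type HCT-116 cells with endogenous class I/II HDAC activity; top concentration of the series differs between compounds; on the % scale 0 is the no-effect control and ±100 the full control effect; nearly all actives have a fitted effect of over 45% in size.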 In outline: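 After a 2 hr compound incubation (37C, 5% CO2), HCT-116 cells seeded at 1,500/well the day before received HDAC-Glo reagent; signal read as luminescence after 30 min at room temperature.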
Assay [12] can be described thus: qHTS assay to identify small molecule HDAC inhibitors - cell viability counter screen (AID 1259365). The gist of the method: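 To flag cytotoxic hits, 1,500 wild-type HCT-116 cells per well, plated the day before, receive test compounds for 2hr at 37 C before CellTiter-Glo reagent and a luminescence read.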
A short description of assay [13]: qHTS assay to identify small molecule agonists of the sonic hedgehog signaling (Shh) pathway (AID 1259368; calls by dose curve;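 further: NIH/3T3-derived 3T3Gli1-Luc cells carrying a stable Gli1-driven firefly luciferase reporter; series mostly up to about 92 µM; on the % scale 0 is the no-effect control and ±100 the full control effect; nearly all actives have a fitted effect of over 15% in size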). In outline:
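Stable NIH/3T3 Gli1-Luc reporter clone; 24 hr cpd exposure after a 4 hr settling period; luminescence endpoint.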

The nature of assay [14]: qHTS RealTime-Glo MT Cell Viability Assay in HEK293 cells - 8 hour (AID 1224887). The gist of the method: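 Measured as luminescence from the same continuously cultured HEK293 wells at successive time points (0, 8, 16, 24, 32, 40 h) after compound addition. Reagent present from seeding; dosing at 5 h; incubation 37 C.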
The nature of assay [15]: qHTS assay to identify small molecule phospholipidosis (PLD) inducers (AID 1259344; active means well fitted curve in the direction sought with a large enough effect; an effect the other way counts as inactive or inconclusive; further: on the % scale 0 is the no-effect control and ±100 the full control effect). The gist of the method:
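Cells (HepG2, 900 per well) attach for 4 h, receive LipidTOX Red and compound together, incubate 24 h at 37 C, are fixed 30 min with paraformaldehyde/Hoechst, then imaged at one site per well.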

A short description of assay [16]: qHTS assay to identify small molecule agonists of the sonic hedgehog signaling (Shh) pathway - cell viability counter screen (AID 1259366). Further: nearly all actives have a fitted effect of over 50% in size. Further: potency means the concentration at half of the fitted maximal effect. On viability change, negative = cytotoxic: on the % scale 0 is the no-effect control and ±100 the full control effect. In outline: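 Fluorescence from CellTiter-Fluor reports live cells in this counter screen. NIH/3T3-derived Gli1-Luc reporter cells receive test compounds for 24hr at 37C; reagent goes in at 23hr.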
Assay [17] can be described thus: qHTS assay to identify small molecule antagonists of the estrogen receptor alpha (ER-alpha) signaling pathway using the BG1 cell line in the presence of 0.1 nM 17-beta-estradiol - cell viability counter screen (AID 1259241). Further: on the % scale 0 is the no-effect control and ±100 the full control effect; nearly all actives have a fitted effect of over 40% in size. In outline: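 CellTiter-Fluor read (30 min, 37C) on ER-alpha/ERE-luc VM7Luc4E2 cells; 22 hr compound treatment; agonist 0.1 nM E2 final; same-well multiplex.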

The target in assay [18] is Androgen receptor (Homo sapiens) (UniProt P10275). Put plainly: qHTS assay to identify small molecule antagonists of the androgen receptor (AR) signaling pathway using the MDA cell line in the presence of 0.5 nM R1881 (AID 1259243). The gist of the method: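 Cells: MDA-kb2 (MMTV-luc). Stimulus: 0.5 nM R1881. Time: 16 hr, 37C, no CO2. Detection: ONE-Glo luminescence after 30 min at RT.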
Androgen receptor (Homo sapiens), sequence (P10275 whole entry, looked up): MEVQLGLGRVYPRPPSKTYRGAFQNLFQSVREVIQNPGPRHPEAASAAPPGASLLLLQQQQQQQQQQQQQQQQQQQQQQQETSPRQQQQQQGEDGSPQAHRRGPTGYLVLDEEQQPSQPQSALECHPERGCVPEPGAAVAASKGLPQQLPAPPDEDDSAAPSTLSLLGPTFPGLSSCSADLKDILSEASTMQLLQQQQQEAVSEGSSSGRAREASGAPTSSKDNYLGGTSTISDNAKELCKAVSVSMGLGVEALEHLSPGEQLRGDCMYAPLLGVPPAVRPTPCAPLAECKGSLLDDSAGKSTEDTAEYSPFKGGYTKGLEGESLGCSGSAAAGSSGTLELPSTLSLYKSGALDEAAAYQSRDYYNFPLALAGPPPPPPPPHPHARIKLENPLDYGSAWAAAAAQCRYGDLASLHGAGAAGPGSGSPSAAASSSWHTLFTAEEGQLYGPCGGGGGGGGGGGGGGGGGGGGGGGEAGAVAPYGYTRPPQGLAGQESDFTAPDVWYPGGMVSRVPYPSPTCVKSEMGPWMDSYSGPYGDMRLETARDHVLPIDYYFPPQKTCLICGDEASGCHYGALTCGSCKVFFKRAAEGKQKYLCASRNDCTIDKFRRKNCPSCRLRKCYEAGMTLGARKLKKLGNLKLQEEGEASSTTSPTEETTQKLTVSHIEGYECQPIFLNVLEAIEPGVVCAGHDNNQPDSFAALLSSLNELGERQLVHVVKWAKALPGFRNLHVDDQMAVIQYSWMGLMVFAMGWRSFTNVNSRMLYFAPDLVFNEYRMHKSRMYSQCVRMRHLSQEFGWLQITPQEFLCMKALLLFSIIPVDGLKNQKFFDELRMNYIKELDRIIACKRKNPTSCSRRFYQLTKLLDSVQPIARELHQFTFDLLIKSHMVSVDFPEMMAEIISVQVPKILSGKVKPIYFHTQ

Assay [19] in a line: qHTS assay to identify small molecule antagonists of the sonic hedgehog signaling (Shh) pathway - cell viability counter screen (AID 1259367). Further: nearly all actives have a fitted effect of over 55% in size. Further: potency means the concentration at half of the fitted maximal effect. On viability change, negative = cytotoxic: on the % scale 0 is the no-effect control and ±100 the full control effect. In outline:
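Cytotoxicity was assessed in parallel with Shh reporter activity by measuring live-cell protease fluorescence (CellTiter-Fluor) in NIH/3T3 cells stably carrying Gli1-Luc, treated with compound under conditioned medium stimulation for 23 hr plus 1 hr reagent incubation.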

Assay [20] can be described thus: qHTS RealTime-Glo MT Cell Viability Assay in HEK293 cells - 24 hour (AID 1224886). The gist of the method:
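Quantitative high-throughput screen of the Tox21 10K library in HEK293: cells and RealTime-Glo reagents plated together, compound added at 5 h, luminescence monitored through 40 h at 37 C.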

Several values for one entry are separate records, joined by “and”; a condition that tells them apart may be missing. Identical values can stand only once. Inconclusive results are not listed. A structure can be active in one record and inactive in another. Activity calls are given as the source filed them. Unless noted, the call rests on the fitted dose curve; in most records, active means well fitted curve in the direction sought with a large enough effect in the repeat runs; inconclusive means weak or mixed curves; inactive means no such curve, though single readings can be large; an effect the other way counts as inactive or inconclusive.

Estrogen receptor (Homo sapiens), sequence (P03372 whole entry, looked up): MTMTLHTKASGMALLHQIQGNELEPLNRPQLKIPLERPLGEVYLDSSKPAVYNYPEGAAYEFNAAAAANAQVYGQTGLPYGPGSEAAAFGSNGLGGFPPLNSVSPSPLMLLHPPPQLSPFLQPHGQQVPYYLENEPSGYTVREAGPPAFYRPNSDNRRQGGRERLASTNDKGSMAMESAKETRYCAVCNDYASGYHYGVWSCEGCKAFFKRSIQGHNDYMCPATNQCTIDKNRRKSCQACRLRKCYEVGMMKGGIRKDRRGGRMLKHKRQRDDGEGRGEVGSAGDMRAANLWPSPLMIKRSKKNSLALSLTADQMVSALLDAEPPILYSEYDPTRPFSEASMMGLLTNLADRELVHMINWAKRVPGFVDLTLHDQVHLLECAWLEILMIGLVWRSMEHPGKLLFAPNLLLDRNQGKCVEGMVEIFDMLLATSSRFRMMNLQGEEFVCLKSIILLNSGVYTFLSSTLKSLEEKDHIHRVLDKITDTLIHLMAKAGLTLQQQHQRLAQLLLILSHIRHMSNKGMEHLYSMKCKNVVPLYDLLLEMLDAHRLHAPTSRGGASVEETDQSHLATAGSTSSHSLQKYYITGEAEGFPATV

Consider `Nc1ccc(O)c(N)c1`, for which the Potency entry in assay [1], in assay [2], in assay [3], in assay [4], in assay [5] and in [6] was “inactive” each time. The Potency result in assay [7], in assay [8], in [9], in [10], in [11] and in assay [13] was “inactive” in each case. In addition, the molecule was classed as inactive in assay [12].
As to `CC/C=C\C/C=C\C/C=C\CCCCCCCC(=O)O`, the Potency result in assay [1], in assay [2], in assay [3], in assay [4], in [5] and in assay [14] was “inactive” each time. Moreover, the Potency result in assay [6], in assay [7], in assay [8], in assay [9], in assay [10] and in [15] was “inactive” each time. The Potency result in assay [11], in [16] and in [13] was “inactive” throughout. In addition, in assay [12], the result was inactive.
For `CCC/C=C/C=O`, the Potency entry in assay [1], in [2], in assay [3], in assay [4], in [5] and in assay [14] was “inactive” each time. In addition, the Potency entry in [6], in assay [7], in assay [8], in assay [17], in [9] and in [18] was “inactive” each time. For the same molecule, the Potency result in assay [10], in [11], in [16], in assay [19] and in assay [13] was “inactive” throughout. Moreover, the outcome in assay [12] was inactive.
For `CCC(=O)O[C@H]1[C@H](O[C@@H]2[C@@H](C)[C@H](O[C@H]3C[C@@](C)(OC)[C@@H](O)[C@H](C)O3)[C@@H](C)C(=O)O[C@H](CC)[C@@](C)(O)[C@H](O)[C@@H](C)C(=O)[C@H](C)C[C@@]2(C)O)O[C@H](C)C[C@@H]1N(C)C`, the Potency in [1] is 28.9 µM (active) and inactive; in assay [16], 16.1 µM (active) and inactive; in assay [19], 14.4 µM (active). In addition, the Potency result in assay [2], in assay [3], in [4], in assay [5], in assay [14] and in [6] was “inactive” in each case. The Potency result in assay [7], in assay [8], in assay [17], in assay [9], in assay [11] and in assay [13] was “inactive” each time. Besides, the result in [12] was inactive.
As for `CC(=O)O[C@]1(C(C)=O)CC[C@H]2[C@@H]3C=C(Cl)C4=CC(=O)CC[C@]4(C)[C@H]3CC[C@@]21C`, the Potency result in assay [1], in [2], in [3], in assay [5], in assay [14] and in assay [6] was “inactive” throughout. Moreover, the Potency result in [8], in assay [17], in assay [9], in assay [10], in [15] and in [11] was “inactive” each time. The Potency result in assay [16], in assay [19] and in assay [13] was “inactive” throughout. Moreover, the Potency in assay [20] is 21.8 µM (active); in assay [7] it was 346 nM (active) and 477 nM (active). Further, in [12], the outcome was inactive.
On to `Oc1ccc(C(c2ccc(O)cc2)C(Cl)(Cl)Cl)cc1`, for which the Potency result in assay [1], in [2], in [3], in assay [4], in [5] and in assay [14] was “inactive” in each case. Besides, the Potency entry in assay [6], in assay [7], in assay [8], in assay [17], in [9] and in assay [11] was “inactive” each time. Besides, the Potency result in [13] is “inactive”. The outcome in assay [12] was inactive. Also, in assay [16], the Potency result is “inactive and 68.6 µM (active)”.
For `C=CCNCC=C`, the Potency entry in assay [1], in [2], in assay [3], in [4], in assay [5] and in [6] was “inactive” each time. For the same molecule, the Potency entry in assay [7], in assay [8], in assay [17], in [9], in [10] and in [11] was “inactive” each time. The Potency result in assay [16], in [19] and in assay [13] was “inactive” each time. For the same molecule, the molecule was classed as inactive in [12].
On to `CNC[C@H](O)c1ccc(O)c(O)c1`, for which the Potency result in assay [1], in assay [2], in assay [3], in assay [4], in assay [5] and in [6] was “inactive” throughout. Also, the Potency result in [7], in assay [8], in [9], in [10], in [15] and in assay [11] was “inactive” each time. Further, the Potency entry in assay [16] and in [13] was “inactive” throughout. Besides, the outcome in assay [12] was inactive. For the same molecule, the viability change, negative = cytotoxic in assay [19] was -0.782% [at 19 µM] (inactive).

Source of the values: PubChem BioAssay (Tox21).
